Sampled rows, rich in hits. Any-hit rate of the full collection: about 18%.
IL-1B inflam inh: qHTS for Inhibitors of Inflammasome Signaling: IL-1-beta AlphaLISA Primary Screen | activity change, % at 57.5 µM | actives 4.7% (n = 360,000) | THP-1 LPS/ATP IL-1B secretion, AlphaLISA, 16 h; stronger effect = lower value; in the data active means activity change below about -50%; inconclusive means mostly about -30% to -49%
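THP-1 cells pretreated 1 hr with compounds (up to 57.5 uM final), then stimulated with LPS (250 ng/mL final) plus ATP (1.25 mM final); secreted IL-1B measured by AlphaLISA after 16 hr, decreased signal indicating inhibition.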
DT40 TDP1 no CPT: qHTS for Inhibitors of human tyrosyl-DNA phosphodiesterase 1 (TDP1): qHTS in cells in absence of CPT. DT40 Tdp1-/- hTDP1 cells, no CPT, ATP luminescence, 48 h. Potency, µM (top dose mostly 46.2 µM), actives largely listed as inhibitors. actives 15% (n = 420,000). AID 686978, 2013; further: nearly all actives have a fitted effect of over 55% in size
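Compound effects on proliferation are scored in DT40 Tdp1-/-;hTDP1 cells in the absence of CPT. ATP levels (CellTiter-Glo luminescence) are recorded after a ≥48 hr, 37 °C incubation.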
TDP1 block: qHTS Assay for Inhibitors of Tyrosyl-DNA Phosphodiesterase (TDP1). Tyrosyl-DNA phosphodiesterase 1 (Homo sapiens), Q9NUW8. recombinant TDP1, AlphaScreen DNA substrate cleavage. Potency, µM (titrated, usually from 130 µM), most hits filed as inhibitors. actives 0.28% (n = 350,000). AID 485290, 2010; further: nearly all actives have a fitted effect of over 40% in size
Target sequence (Q9NUW8 whole entry, looked up): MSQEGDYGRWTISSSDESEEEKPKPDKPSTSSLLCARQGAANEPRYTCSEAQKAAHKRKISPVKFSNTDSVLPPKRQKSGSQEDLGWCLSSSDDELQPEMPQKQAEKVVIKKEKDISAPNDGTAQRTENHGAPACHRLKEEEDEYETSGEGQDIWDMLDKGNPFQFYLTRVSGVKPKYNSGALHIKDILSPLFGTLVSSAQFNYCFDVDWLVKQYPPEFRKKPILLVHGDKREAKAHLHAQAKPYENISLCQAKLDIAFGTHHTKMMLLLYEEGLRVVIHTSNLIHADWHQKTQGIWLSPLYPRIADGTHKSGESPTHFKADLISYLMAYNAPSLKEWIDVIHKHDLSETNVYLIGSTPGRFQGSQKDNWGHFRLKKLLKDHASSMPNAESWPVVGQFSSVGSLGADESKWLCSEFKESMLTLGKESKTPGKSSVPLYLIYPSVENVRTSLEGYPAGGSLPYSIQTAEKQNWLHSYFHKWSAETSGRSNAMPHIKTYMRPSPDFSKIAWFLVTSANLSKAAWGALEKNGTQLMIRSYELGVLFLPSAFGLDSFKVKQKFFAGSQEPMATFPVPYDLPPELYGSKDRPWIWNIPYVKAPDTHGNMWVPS
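Enzyme-compound mixtures sat 15 min at room temperature, followed by a 5 min reaction with 15 nM final substrate and 10 min with AlphaScreen beads. Recombinant human Tdp1 was used at 1 nM final.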
TDP1 cell CPT: qHTS for Inhibitors of human tyrosyl-DNA phosphodiesterase 1 (TDP1): qHTS in cells in presence of CPT. chicken DT40 Tdp1-/-;hTDP1 cells + 20 nM CPT, ATP luminescence, 48 h. Potency, µM (top dose mostly 46.2 µM), usual class: inhibitors. actives 12% (n = 420,000). AID 686979, 2013; further: nearly all actives have a fitted effect of over 55% in size
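Chicken DT40 Tdp1-/- cells complemented with human TDP1, 400 cells/well, exposed to compounds plus 20 nM camptothecin for at least 48 h at 37 C; viability read as ATP content by CellTiter-Glo luminescence.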
HepG2 viability: qHTS for Inhibitors of TGF-b: Cytotox Counterscreen | Potency, µM (titrated, usually from 46.1 µM), hits mostly cytotoxic | AID 588856, 2011 | actives 0.76% (n = 410,000) | HepG2 CAGA-GFP viability, ATP luminescence, 18 h
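HepG2 CAGA-GFP cells (1000/well, DMEM with 1% FBS) received compound, then TGF-beta at 500 pg/mL final, and were incubated 18 hours at 37 degrees C. Viability was read by CellTiter-Glo luminescence. Media-only wells were set as complete cell-killing and DMSO as no toxicity.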
TGFb inhibitor: qHTS for Inhibitors of TGF-b; actives 1.2% (n = 410,000); HepG2 CAGA-GFP TGF-b/SMAD3 reporter, GFP fluorescence, 18 h; TGF-beta stimulated, 500 pg/mL final; AID 588855, 2011; Potency, µM (highest dose often 46.1 µM), hits mostly inhibitors; further: nearly all actives have a fitted effect of over 65% in size
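Per well, imaged GFP fluorescence of HEPG2 CAGA-GFP cells gives the signal; cells get compound, then TGF-beta (500 pg/mL final), 18 h at 37 degrees C; %Activity versus -TGF-beta and +DMSO controls.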
Large screens that a line does not name were inactive. Unless noted, the call rests on the fitted dose curve; in most records, active means well fitted curve in the direction sought with a large enough effect; inconclusive means small, poorly fitted or top-dose-only effect, or another doubt; inactive means no such curve, though single readings can be large; an effect the other way counts as inactive or inconclusive.

COc1ccc(C(=O)C(CN2CCOCC2)c2ccccc2)cc1 (configuration not stated)	IL-1B inflam inh -99, DT40 TDP1 no CPT 3.3µM, TDP1 cell CPT 2.9µM, TGFb inhibitor inconclusive
ClCCN1C2=NCCCN2c2ccccc21	none
COc1ccccc1N1CCN(c2nc3c(S(=O)(=O)c4ccc(C)c(C)c4)nnn3c3ccc(Cl)cc23)CC1	none (no result: IL-1B inflam inh)
O=C1C(=C2CCCCC2)SC(=S)N1Cc1ccco1	DT40 TDP1 no CPT 16.4µM, TDP1 cell CPT inconclusive, TGFb inhibitor inconclusive
CS(=O)(=O)N(CC(=O)NCc1ccc2c(c1)OCO2)Cc1ccccc1	DT40 TDP1 no CPT 21µM, TDP1 cell CPT 29µM
COC(C(=O)Nc1ccnn1C1CCN(C(=O)c2ccc(C)cc2)CC1)c1ccccc1 (configuration not stated)	none
O=C(Nc1ccc(S(=O)(=O)NC2=NCCCCC2)cc1)c1ccc(=O)[nH]c1	none
COc1cccc(N2CCN(C(=O)c3oc4ccccc4c3NC(=O)CCc3cc(OC)no3)CC2)c1	DT40 TDP1 no CPT inconclusive
COc1ccc(N(C(=O)/C=C/C(=O)Nc2cc(C)on2)C(C(=O)NC2CCCC2)c2ccccc2C)cc1 (configuration not stated)	IL-1B inflam inh -86.5, DT40 TDP1 no CPT 20.6µM, TDP1 cell CPT inconclusive, TGFb inhibitor inconclusive
CCCc1[nH]nc2c1C(/C(C)=C/c1ccccc1)C(C#N)=C(N)O2 (configuration not stated)	IL-1B inflam inh -94, TDP1 cell CPT inconclusive, TGFb inhibitor inconclusive
[O-]/[N+](=C\c1ccncc1)c1ccc(Br)cc1	DT40 TDP1 no CPT inconclusive, TDP1 cell CPT 8.2µM
N#Cc1ccccc1NC(=O)c1cc2c(=O)n3ccccc3nc2s1	none (no result: IL-1B inflam inh)
O=S(=O)(c1ccc(Cl)cc1)N1CCN(c2nc(-c3cccc(Br)c3)nc3ccccc23)CC1	none (no result: IL-1B inflam inh, DT40 TDP1 no CPT, TDP1 cell CPT)
O=C(CSc1ncc2c(n1)-c1ccccc1N(Cc1ccc(Cl)cc1)S2(=O)=O)c1ccccc1	DT40 TDP1 no CPT inconclusive, TDP1 cell CPT inconclusive (no result: IL-1B inflam inh)
CCCCCCCCN1C(=O)[C@H](CC(=O)N2CCCCC2)C[C@@]2(C(=O)OC)CCCCC=C12	IL-1B inflam inh inconclusive, DT40 TDP1 no CPT 26µM, TDP1 cell CPT inconclusive (no result: TDP1 block, HepG2 viability, TGFb inhibitor)
CCCC(=O)Nc1ncnc2c1ncn2[C@@H]1O[C@H]2COP(=O)(O)O[C@@H]2[C@@H]1OC(=O)CCC	none (no result: IL-1B inflam inh, DT40 TDP1 no CPT, TDP1 cell CPT, HepG2 viability, TGFb inhibitor)
Cc1cnc(NC(=O)CCCc2nc3ccccc3s2)s1	DT40 TDP1 no CPT 23µM, TDP1 cell CPT 15µM, TGFb inhibitor inconclusive
CCn1c(SCC(=O)c2ccc([N+](=O)[O-])cc2)nnc1-c1ccc(Cl)cc1	none (no result: IL-1B inflam inh, DT40 TDP1 no CPT, TDP1 cell CPT)
Cc1ccc(S(=O)(=O)CCC(=O)OCC(=O)NC2CCS(=O)(=O)C2)cc1 (configuration not stated)	none (no result: TDP1 block)
Cn1nnnc1Sc1ncnc2scc(-c3cccc(C(F)(F)F)c3)c12	TGFb inhibitor inconclusive (no result: IL-1B inflam inh, DT40 TDP1 no CPT, TDP1 cell CPT)
CCCCCC(=O)N[C@@H](c1ccccc1)[C@@H](O)C(=O)O[C@H]1C[C@@]2(O)[C@@H](OC(=O)c3ccccc3)C3[C@](C)(C(=O)[C@H](OC(C)=O)C(=C1C)C2(C)C)[C@@H](O)C[C@H]1OC[C@@]31OC(C)=O (some centres not stated)	DT40 TDP1 no CPT 0.1µM, TDP1 cell CPT 0.12µM, TGFb inhibitor inconclusive (no result: TDP1 block)
COc1ncnc2c1ncn2CCCNc1ccc(C)c(C)c1	DT40 TDP1 no CPT 13µM, TDP1 cell CPT inconclusive (no result: TDP1 block)
O=C(Cn1cc(C(=O)C2CC2)c2ccccc21)Nc1ccc(Br)cc1	none (no result: IL-1B inflam inh)
O=C(Nc1cccc2ccccc12)c1ccc2sc([C@H]3C[C@H](O)[C@@H](CO)O3)nc2c1	DT40 TDP1 no CPT inconclusive, TDP1 cell CPT inconclusive (no result: TDP1 block)
COc1ccccc1C(=O)Nc1nnc(S(=O)(=O)N(C)Cc2ccccc2)s1	none
Cc1ccc(-c2nnc(Nc3ccc(O)cc3)c3ccccc23)cc1S(=O)(=O)N1CCN(C)CC1	DT40 TDP1 no CPT 18µM, TDP1 cell CPT inconclusive, TGFb inhibitor 10µM (no result: IL-1B inflam inh, TDP1 block)
Cc1ccc(C2NC(=O)c3sc(=S)n(-c4ccccc4)c3N2)cc1 (configuration not stated)	TDP1 cell CPT 23.1µM
COc1ccccc1Nc1nn2c(=O)c3ccc(C(=O)N4CCCCC4)cc3nc2s1	DT40 TDP1 no CPT 16µM, TDP1 cell CPT 13µM
COc1ccccc1C(=O)N1CCCC(c2nc(-c3cc(OC)c(OC)c(OC)c3)no2)C1 (configuration not stated)	DT40 TDP1 no CPT inconclusive
COc1cc(O)ccc1-c1nc2ccc(Br)cn2c1Nc1ccccc1C	DT40 TDP1 no CPT 9.2µM, TDP1 cell CPT 21µM, HepG2 viability 16µM, TGFb inhibitor inconclusive (no result: IL-1B inflam inh)
COc1ccc(-c2nc(SCC(=O)NC3CCCCC3)n[nH]2)cc1	DT40 TDP1 no CPT inconclusive, TDP1 cell CPT inconclusive
CCCS(=O)(=O)N1CCC(C(=O)N2CCC(Cc3ccccc3)CC2)CC1	DT40 TDP1 no CPT 20.6µM, TDP1 cell CPT 18.4µM
CC(C)(C)OC(=O)N1CCCC(C(=O)Nc2cccc(C(=O)NCc3ccccc3)c2)C1 (configuration not stated)	DT40 TDP1 no CPT inconclusive, TDP1 cell CPT inconclusive (no result: TDP1 block)
Oc1cccc(NC(=S)Nc2ccc(SC(F)F)cc2)c1	IL-1B inflam inh -58, DT40 TDP1 no CPT inconclusive, TGFb inhibitor inconclusive
Cc1ccccc1Nc1nnc(-c2ccc(C)c(S(=O)(=O)N3CCN(C)CC3)c2)c2ccccc12	DT40 TDP1 no CPT inconclusive, TDP1 cell CPT inconclusive, TGFb inhibitor inconclusive (no result: IL-1B inflam inh, TDP1 block)
O=C(Nc1ccc(C(=O)O)cc1)/C(=C\c1ccc2c(c1)OCO2)NC(=O)c1ccccc1Cl	none (no result: TDP1 block)
CCOc1ccccc1NC(=O)CCc1c(C)nn(-c2ccc(N3CCCCC3)nn2)c1C	DT40 TDP1 no CPT 16µM, TDP1 cell CPT 23µM, TGFb inhibitor inconclusive
CCCCOC(=O)Cn1c(=O)n(CC(=O)OCCCC)c2ccccc21	none
Cc1ccccc1CN1C2=NCCN2c2ccccc21	DT40 TDP1 no CPT inconclusive, TDP1 cell CPT inconclusive
O=C(Cn1c(=O)oc2ccccc21)NCc1cccc(Cl)c1	TDP1 cell CPT inconclusive (no result: IL-1B inflam inh)
C=CCn1c(COc2ccccc2)nc2ccccc21	DT40 TDP1 no CPT 23µM, TDP1 cell CPT inconclusive (no result: TDP1 block)
C(=NNc1nnn(Cc2ccccc2)n1)c1ccccc1	DT40 TDP1 no CPT inconclusive, TDP1 cell CPT inconclusive (no result: TDP1 block)
COc1ccc(-n2cc(CNCC3CC(=O)N(C4CC4)C3)c(-c3ccccc3Cl)n2)cc1 (configuration not stated)	IL-1B inflam inh inconclusive, DT40 TDP1 no CPT 23µM, TDP1 cell CPT 16µM, TGFb inhibitor inconclusive
CN(C)c1cc(-c2ccc(Cl)c(Cl)c2)oc(=O)c1Cl	DT40 TDP1 no CPT inconclusive, TDP1 cell CPT inconclusive (no result: TDP1 block)
O=C(Cn1c(COc2ccccc2)nc2ccccc21)Nc1cc(Cl)ccc1Cl	DT40 TDP1 no CPT inconclusive, TDP1 cell CPT inconclusive
CCN(CC(=O)NC1CCS(=O)(=O)C1)S(=O)(=O)c1ccc(Br)cc1 (configuration not stated)	none
